Assay outcomes deposited in PubChem BioAssay by National Center for Advancing Translational Sciences (NCATS).
HT1080 IDH1KD tx: kills HT-1080 cells with IDH1 knockdown; 360,000 tested, 2% active; Potency, µM (highest dose often 46.1 µM), for inactives: at the highest dose activity, negative = toxicity, actives largely listed as cytotoxic; AID 686971; HT-1080 IDH1 knockdown viability, ATP luminescence, 48 h;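 note: 0% = DMSO wells and -100% = cell-free medium wells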
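HT-1080-IDH1KD cells (IDH1 knocked down), 750/well in RPMI with 5% FBS, treated with compound 48 h at 37 degrees C. Viability by CellTiter-Glo luminescence, normalised to DMSO and no-cell wells; concentration-response curves classed.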
KB-3-1 cytotox: KB-3-1 parental cell cytotoxicity; KB-3-1 viability, CellTiter-Glo ATP luminescence, 72 h; Potency, µM (doses to about 46.1 µM), actives largely listed as cytotoxic; 400,000 tested, 1.4% active; AID 1347075; note: nearly all actives have a fitted effect of over 60% in size
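Cells are dispensed, compounds pinned in, plates held at 37 °C for 72 h, then CellTiter-Glo is added and luminescence read after 10 minutes. Cell line: parental KB-3-1 in phenol-red-free DMEM, 10% FBS.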
TDP1 cell noCPT: qHTS for Inhibitors of human tyrosyl-DNA phosphodiesterase 1 (TDP1): qHTS in cells in absence of CPT; 420,000 tested, 15% active; DT40 Tdp1-/- hTDP1 cells, no CPT, ATP luminescence, 48 h; Potency, µM (series often up to 46.2 µM), inactives show top-dose activity change, negative = growth inhibition, usual class: inhibitors; note: nearly all actives have a fitted effect of over 55% in size
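Luminescent ATP content (CellTiter-Glo) served as the growth readout. Knockout chicken DT40 cells expressing human TDP1 were exposed to compounds without camptothecin for a minimum 48 hr at 37 °C.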
HT1080-NT tox: kills 2HG-producing HT-1080-NT fibrosarcoma cells; HT-1080-NT fibrosarcoma viability, CellTiter-Glo ATP luminescence, 48 h; Potency, µM (titrated, usually from 46.1 µM), inactives show top-dose activity, negative = less viability, usual class: cytotoxic; 360,000 tested, 1.6% active;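 note: NT is the 2HG producing partner of a matched IDH1 knockdown line; 0% = DMSO-treated cells and -100% = media-only wells without cells; nearly all actives have a fitted effect of over 55% in size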
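Toxicity toward the 2HG-producing NT line was scored as %Activity, normalised to DMSO and no-cell wells, from CellTiter-Glo luminescence after 48 hours' treatment.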
DT40 TDP1 CPT: growth inhibition of DT40 Tdp1-/-;hTDP1 cells with camptothecin (screen for TDP1 inhibitors). Potency, µM (top dose mostly 46.2 µM), inactives show top-dose activity change, negative = growth inhibition, usual class: inhibitors. chicken DT40 Tdp1-/-;hTDP1 cells + 20 nM CPT, ATP luminescence, 48 h. 420,000 tested, 12% active; note: nearly all actives have a fitted effect of over 55% in size
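Chicken DT40 Tdp1-/- cells stably complemented with human TDP1 were seeded at 400 cells/well in medium containing 20 nM camptothecin, exposed to pin-transferred compounds, and grown at 37 °C for at least 48 hr. Viability was read as ATP luminescence.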
KB-V1 cytotox: kills drug-selected multidrug resistant KB-V1 cells | AID 1347076 | KB-V1 MDR cells viability, CellTiter-Glo, 72 h | Potency, µM (titrated, usually from 46.1 µM), actives largely listed as cytotoxic | 400,000 tested, 3.4% active; note: nearly all actives have a fitted effect of over 60% in size
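Potencies derive from concentration-effect curves fitted to normalized luminescence (CellTiter-Glo) of KB-V1 cells treated for 72 h at 37 degrees C in phenol-red-free DMEM containing 10% FBS.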
An asterisk follows results filed as active; i = inactive; ? = inconclusive; nt = no result shown; [ ] = another dose, or the depositor's remark. Sampled rows, rich in hits. Any-hit rate of the full collection: about 19%. Calls come from the whole dose curve; as a rule, active = well fitted curve in the direction sought with a large enough effect; inconclusive = small, poorly fitted or top-dose-only effect, or another doubt; inactive = no such curve, though single readings can be large; an effect the other way counts as inactive or inconclusive. Unless noted, % is set by controls: 0 for no effect and ±100 for the full control effect; potency is the fitted concentration of half-maximal effect.

SMILES	HT1080 IDH1KD tx	KB-3-1 cytotox	TDP1 cell noCPT	HT1080-NT tox	DT40 TDP1 CPT	KB-V1 cytotox
CC1=CN(S(=O)(=O)c2ccc(C)cc2)C[C@@H]2[C@H]3CC[C@H](C3)[C@H]12	-5%	i	?	-2%	?	i
CC(=O)c1cccc(N2C(=O)C3C4CCC(C4=C(C)C)C3C2=O)c1 (configuration not stated)	-7%	i	?	-10%	-7%	18µM*
CC1=CC(C)(C)NC(=S)N1c1ccc(C)c(C)c1	-4%	?	?	2%	?	i
COc1ccc(CN2C(=O)c3ccccc3C2c2nnnn2-c2ccc3c(c2)OCCO3)cc1 (configuration not stated)	0%	i	16µM*	-10%	?	i
O=C(N/N=C/c1ccc(Br)s1)c1cccnc1	11%	i	-11%	10%	-7%	i
CCOC(=O)N/N=C(/c1ccccc1)C1CCCCC1	-2%	i	?	-1%	-23%	i
CCOc1ccc(CCNC(=O)Cn2nc(CC)n3c(cc4ccccc43)c2=O)cc1	nt	i	?	nt	-20%	i
Cc1ccc(OCc2cc(C(=O)NCc3cnn(-c4cccc(F)c4)c3)no2)cn1	0%	i	?	17%	?	i
Clc1cccc(Cl)c1C1Nc2cccc3cccc(c23)N1	?	?	?	?	?	i
Cc1cc(C)n(-c2nc(C)c(C)c(=O)n2CC(=O)Nc2ccc(Cl)c(Cl)c2)n1	nt	nt	7.3µM*	nt	15µM*	nt
Cc1ccc(CCNC(=O)C(C)n2nc(C)c3c(C)n(-c4ccc(C)cc4)nc3c2=O)cc1 (configuration not stated)	nt	i	21µM*	nt	21µM*	?
CCOC(=O)c1cnc(SCC(=O)Nc2ccc(N3CCOCC3)c(Cl)c2)nc1N	1%	i	13µM*	8%	?	i
Cc1c(Cl)ccc(S(=O)(=O)N2CCN(C)CC2)c1Cl	-2%	i	-23%	3%	-8%	i
Cc1cccc(NC(=S)N(CCCN2CCCC2)Cc2cccn2Cc2ccc(Cl)cc2)c1	?	?	16µM*	13µM*	?	?
CNC(=S)N/N=C(\C)c1ccc(C)c(C)c1	-3%	?	3.3µM*	0%	2.6µM*	?
CCC1CCCCN1CCCNC(=O)c1cc2c(Cl)nc3ccc(C)cc3c2s1 (configuration not stated)	nt	i	4.6µM*	nt	5.2µM*	i
O=C(CC[C@H]1O[C@@H](n2ccc(=O)[nH]c2=O)[C@H](O)[C@@H]1O)N[C@H](Cc1ccccc1)C(=O)NCc1ccccc1	15%	i	26%	30%	0%	i
CC1=C(C(=O)Nc2ccccc2C)C(c2ccccn2)n2ncnc2N1 (configuration not stated)	nt	i	-1%	nt	2%	?
Cc1noc(C)c1COc1cccc(C(=O)OCC(=O)N2CC(=O)Nc3ccccc32)c1	1.8µM*	1.5µM*	0.65µM*	?	0.58µM*	?
Cc1ccc(NC(=S)N2CCN(CCN3C(=O)c4cccc5cccc(c45)C3=O)CC2)cc1	-3%	i	?	-19%	?	15µM*
CCN1C(=NCCN2CCOCC2)N[C@@H](c2ccccc2)C(C(=O)OC)=C1C	1%	i	-9%	1%	-8%	i
O=C(NCCc1ccco1)C(=O)NCC1CCCN1S(=O)(=O)c1ccccc1 (configuration not stated)	?	?	4.1µM*	?	12µM*	?
CCN1CCc2nc3sc(C(=O)c4ccc(F)cc4)c(N)c3cc2C1	nt	i	23µM*	nt	?	i
COC(=O)c1cc(Br)c(=O)n(CCN2CCCC2)c1	-2%	i	-19%	1%	9%	i
CC(C)c1nc(C(=O)N2CCOc3ccc(CN4CCN(c5ccccn5)CC4)cc3C2)cs1	nt	nt	15µM*	nt	-18%[9.04 µM]	nt
SMILES	HT1080 IDH1KD tx	KB-3-1 cytotox	TDP1 cell noCPT	HT1080-NT tox	DT40 TDP1 CPT	KB-V1 cytotox
CCc1ccc(C(=O)c2c(N)c(-c3nc(-c4ccc5c(c4)OCO5)cs3)c3ccccn23)cc1	nt	nt	-21%	nt	-9%	nt
CCOCCCn1c(SCC(=O)NC2CCCCC2)nc2ccccc2c1=O	10%	i	?	19%	?	i
O=C(/C(=C\c1ccccc1)c1nc2ccccc2[nH]1)c1ccc(Cl)cc1	3.3µM*	?	6.5µM*	3.7µM*	7.3µM*	?
Cc1ccc2c(c1)-c1c(ssc1=S)C(C)(C)N2C(=O)CSC1=NCCS1	-2%	i	?	-3%	?	7.3µM*
Cc1ccc(OC(C)C(=O)Nc2ccncc2)cc1 (configuration not stated)	?	i	13µM*	4%	?	i
Cc1cc2nc(C3CCN(C(=S)NCC(C)C)CC3)[nH]c2cc1C	-20%	?	-5%	-6%	?	i
CCOc1ccc(NC(=O)/C(C#N)=C\c2ccc(-c3ccc(Cl)cc3)o2)cc1	nt	i	10µM*	nt	?	i
COc1ccc(CCN2C(=O)N(c3ccc(F)cc3)C(=O)C2CC(=O)Nc2ccccc2)cc1OC (configuration not stated)	nt	i	-24%	nt	?	?
COC(=O)[C@]1(CC(C)C)N[C@H](c2ccc(-c3ccc(F)cc3)cc2)[C@@H]2C(=O)N(C)C(=O)[C@@H]21	-1%	?	?	1%	18µM*	?
COc1ccc([C@H]2CC(=O)C=C(c3ccc(-c4ccccc4)cc3)C2)cc1OC	8%	i	-21%	-5%	-14%	i
O=[N+]([O-])c1cccc(-c2nnn(C34CC5CC(CC(C5)C3)C4)n2)c1	9%	i	18µM*	7%	?	i
CC(=O)c1ccc(N2CCN(C(=O)c3cc4cc5cc(C)ccc5nc4s3)CC2)cc1	nt	i	19%	nt	-3%	i
Cc1ccc(OCc2ccc(C(=O)N3CCOCC3)cc2)cc1C	-3%	i	21µM*	?	16µM*	18µM*
